Test results reported in PubChem BioAssay AID463173 (ICCB-Longwood Screening Facility, Harvard Medical School, 2010).
The whole screen tested about 52,000 compounds, of which about 4,300 (8.3%) were called active. The entries come from a sample that favours actives as a whole. Unmarked numbers belong to inactive results. Rule as the data show it: active = survival mostly below about 52% (no sharp cut-off); inactive = mostly above about 56%.

These molecules were tested on DeltatarO mutant (assay: growth inhibition of S. aureus wild type versus tarO mutant, primary screen, teichoic acid synthesis inhibitors, RN4220, OD600 (AID 463173)). Details: OD600, 18 h, active compounds read low, screened at 18.75 µg/mL (by protocol).

In order of falling survival:
1. CCOc1ccc(CNC(=O)CCCn2c(=O)c3cccn3c3cccnc32)cc1  120%
2. CCOc1ccc(Cn2c(=O)oc3ccccc32)cc1  117%
3. CC(C)Oc1ccc(CNC(=O)CCCn2c(=O)c3cccn3c3cccnc32)cc1  111%
4. CCCCCC1CC(CC(=O)Nc2nncs2)C(=O)O1 (centres undefined)  110%
5. COc1cccc(NC(=O)Cn2c(=O)n(-c3cccc(OC)c3)c(=O)c3c4c(sc32)CCCC4)c1  107%
6. Cc1cccc(NC(=O)CSc2ccc(-c3ccccn3)nn2)c1  103%
7. COc1cccc(CNC(=O)Cn2c(=O)c3cccn3c3ccc(F)cc32)c1OC  103%
8. CCn1c(=O)c2cc(C(=O)NCCCOC)sc2c2ccccc21  103%
9. COc1ccc(C2CC3(CC(C)(C)NC(=O)N3)Oc3cc(O)ccc32)cc1 (centres undefined)  102%
10. CC(=O)Nc1ccccc1N1CCCCC1  100%
11. N#Cc1ccccc1NC(=O)CC1Nc2ccccc2NC1=O (centres undefined)  98%
12. CCOc1ccc(NC(=O)NC(C)c2c(-n3cccc3)sc3c2CCN(CC)C3)cc1 (centres undefined)  96%
13. CCc1ccc(-n2nc(CO)c(C(=O)NCCCc3ccccc3)n2)cc1  95%
14. Cc1nc2ccn(Cc3ccccc3)c(=O)c2cc1C(=O)N1CCN(c2ccc(F)cc2)CC1  95%
15. Cc1ccc(CNC(=O)c2nn(-c3ccc(Cl)cc3)nc2CO)cc1  94%
16. COc1ccc(Br)cc1CNC(=O)c1cc2c(=O)n(C)c3ccccc3c2s1  94%
17. Cc1nc(C)c(-c2ccc(SCC(=O)Nc3ccc(C)c(F)c3)nn2)s1  93%
18. Cc1nn(CCC(=O)NCc2cccc(Br)c2)c(=O)c2nn(-c3ccccc3)c(C)c12  92%
19. COCCNC(=O)c1nn(-c2ccc(Cl)cc2)nc1CO  91%
20. O=C(COc1ccc(S(=O)(=O)N2CCCC2)cc1)N1CCCC1  91%
21. CCc1ccc(CNC(=O)CCn2c(=O)c3cccn3c3ccc(F)cc32)cc1  91%
22. Cc1ccc(C(=O)N2CCc3cc(CNC(=O)c4ccnn4C)ccc32)cc1  91%
23. Cc1ccc(-n2nc(CO)c(C(=O)NCc3cccnc3)n2)cc1  90%
24. CCOc1ccc(-n2nc(CO)c(C(=O)NCCCc3ccccc3)n2)cc1  89%
25. CCC(=O)Oc1cc(C(C)(C)C)cc2cc(-c3nc(-c4ccc(OC)cc4OC)no3)c(=O)oc12  89%
26. CC(C)CCNC(=O)C(=O)Nc1c2c(nn1-c1ccc(Cl)cc1)CSC2  86%
27. COc1cccc(CNC(=O)c2nn(-c3ccccc3Cl)nc2CO)c1  85%
28. O=C(COc1ccccc1)N(Cc1cccnc1)c1nc2c(F)cccc2s1  84%
29. COc1ccc(-c2nc3c4ccccc4n(CC(=O)Nc4cc(F)ccc4F)c(=O)n3n2)cc1  84%
30. CCn1c(=O)c2cc(C(=O)Nc3cccc(C(F)(F)F)c3)sc2c2ccccc21  84%
31. COCCCn1c(=O)c2sccc2n2c(CCCC(=O)Nc3ccc(F)c(F)c3)nnc12  83%
32. COc1cc(NC(=O)CCc2c(C)nc3nc(-c4cc(OC)cc(OC)c4)nn3c2C)cc(OC)c1  83%
33. Cc1ccc(C)c(N2CCN(C(=O)Cn3cnc4onc(-c5ccc(F)cc5)c4c3=O)CC2)c1  83%
34. Cc1nc(-c2ccc(F)cc2)sc1CCNC(=O)Cc1ccc(F)cc1  81%
35. Cc1c(Cl)cccc1Nc1nn2c(=O)c3ccc(C(=O)N(C)Cc4ccccc4)cc3nc2s1  81%
36. Cc1ccc(-c2noc(CNS(=O)(=O)c3ccc(F)cc3)n2)cc1  81%
37. CC1=C(c2ccc(C)cc2)S(=O)(=O)N(Cc2ccc(C(=O)NCc3ccccc3F)cc2)C1=O  80%
38. CCOc1ccc(CNC(=O)Cn2c(=O)c3cccn3c3ccc(F)cc32)cc1  80%
39. Cc1cccc(CNC(=O)CCCn2c(=O)c3cccn3c3ccc(F)cc32)c1  79%
40. Cc1ccc(NC(=O)Cn2c(=O)cc(-c3ccccc3)c3c(C)nn(C)c32)c(Cl)c1  78%
41. Cc1nn(CCCC(=O)Nc2cc(C(F)(F)F)ccc2Cl)c(=O)c2c1sc1ccccc12  78%
42. CCOc1ccc(CN2CCN(C(=O)c3ccco3)CC2)cc1  77%
43. CC(C)(C)OC(=O)N1CCC(c2c(C(=O)NC3CCCCC3)cnn2-c2ccc(F)cc2F)CC1  76%
44. Cc1cc(C)nc(Sc2ccccc2)n1  76%
45. CCc1ccc(NC(=O)Cn2c(=O)n(CCC(C)C)c(=O)c3cccnc32)cc1  76%
46. Cc1ccc(-c2nc3sc(CCNC(=O)c4ccc(F)c(F)c4)c(C)n3n2)cc1  76%
47. CCn1c(=O)c2cc(C(=O)NCCc3ccc(Cl)cc3)sc2c2ccccc21  76%
48. CCCCOc1ccccc1C(=O)N(Cc1cccc(F)c1)C1CCS(=O)(=O)C1 (centres undefined)  75%
49. Cn1cc(CCCC(=O)NCc2ccccc2Cl)c2ccccc21  75%
50. COc1ccc(NC(=O)Cn2cc(C(=O)c3ccc(C)c(C)c3)c(=O)c3cc(OC)ccc32)cc1  72%
51. CCC(=O)N=c1sc2ccccc2n1-c1ccccc1  71%
52. O=c1c2oc3ccccc3c2n(Cc2ccc(F)cc2)c(=O)n1Cc1ccco1  71%
53. N#C/C(=C/c1ccc(Cl)cc1Cl)c1nc2ccccc2c(=O)[nH]1  70%
54. CCn1c(=O)c2cc(C(=O)Nc3cc(C)c(Cl)cc3OC)sc2c2ccccc21  69%
55. CC(C)(C)c1ccc(CSC2=Nc3ccccc3C3=NC(CC(=O)NCc4cccs4)C(=O)N23)cc1 (centres undefined)  68%
56. CCOc1ccccc1CNC(=O)Cn1c(=O)c2cccn2c2ccc(F)cc21  68%
57. CCC(C)NC(=O)C1CCN(S(=O)(=O)c2ccc3c(c2)CCCN3C(C)=O)CC1 (centres undefined)  67%
58. CC(C)(C)NC(=S)Nc1ccc2nccnc2c1  65%
59. COc1ccc(CCNC(=O)c2cc3c(=O)n(C)c4ccccc4c3s2)cc1OC  65%
60. COc1ccc(C(=O)Nc2ccc3oc(-c4cccnc4)nc3c2)cc1OC  62%
61. CCOc1ccc(CCNC(=O)c2cc3c(=O)n(CC)c4ccccc4c3s2)cc1OCC  60%
62. COc1cccc(CNC(=O)CCn2c(=O)c3cccn3c3ccc(F)cc32)c1OC  59%
63. CCc1ccc(-n2nc(CO)c(C(=O)NCCOC)n2)cc1  56%
64. Cc1ccc(S(=O)(=O)Cc2ccc(C(=O)NCCc3ccc(Cl)cc3)o2)cc1  56%
65. CCOc1ccc(CNC(=O)CCCn2c(=O)c3cccn3c3ccccc32)cc1  55%
66. CCOc1ccc(-n2nc(CO)c(C(=O)NCc3ccccn3)n2)cc1  53%
67. Cc1nc(-c2ccccc2)sc1-c1ccc(SCC(=O)NCc2ccc(F)cc2)nn1  53%
68. Cc1nc(-c2ccccc2)sc1-c1ccc(SCC(=O)NCc2ccc(Cl)cc2)nn1  52%
69. CCc1ccc(-n2nc(CO)c(C(=O)NCc3cccnc3)n2)cc1  51%
70. CCc1ccc(CNC(=O)c2cc3c(=O)n(CC)c4ccccc4c3s2)cc1  51%
71. CCOc1ccc(CCNC(=O)CCn2c(=O)c3cccn3c3ccc(F)cc32)cc1  50%
72. Cc1ccc(NC(=O)CSc2ccc(-c3ccccn3)nn2)cc1F  49%
73. CCc1ccc(NC(=O)CCn2c(=O)c3cccn3c3ccccc32)cc1  48%
74. CCOc1ccc(-n2nc(CO)c(C(=O)NCC(c3ccccc3)c3ccccc3)n2)cc1  48%
75. CC(C)Oc1ccc(CNC(=O)CCn2c(=O)c3cccn3c3ccc(F)cc32)cc1  48%
76. CCOc1ccccc1CNC(=O)CCn1c(=O)c2cccn2c2ccc(F)cc21  46%
77. Cc1nc(-c2ccccc2)sc1-c1ccc(SCC(=O)Nc2cccc(C(F)(F)F)c2)nn1  41%
78. Cc1cccc(NC(=O)CSc2ccc(-c3sc(-c4ccccc4)nc3C)nn2)c1C  33%
79. Cc1nc(-c2ccccc2)sc1-c1ccc(SCC(=O)Nc2ccccc2)nn1  24%

For `CCOc1ccc(CN2CCN(Cc3ccc4c(c3)c3ccccc3n4CC)CC2)cc1`, the survival was 0% (active).
In the case of `CCCCNC(=O)c1nn(-c2ccc(CC)cc2)nc1CO`, the survival is reported as 41% (active).
`CCOc1ccc(-n2nc(CO)c(C(=O)NCc3ccc(Cl)cc3)n2)cc1` was tested, and the survival was 43% (active).
In the case of `CCOc1ccc(-n2nc(CO)c(C(=O)NCC(C)O)n2)cc1` (centres undefined), the survival is reported as 39% (active).
With `CCOc1ccc(-n2nc(CO)c(C(=O)NCc3cccnc3)n2)cc1` the survival was 44% (active).
`CCOc1ccc(-n2nc(CO)c(C(=O)NCc3cccc(OC)c3)n2)cc1` was tested, and the survival was 41% (active).
For `O=C(CSc1ccc(-c2ccccn2)nn1)Nc1ccc(F)c(F)c1`, the survival was 27% (active).
With `CC(=O)Nc1cccc(NC(=O)CSc2ccc(-c3sc(-c4ccccc4)nc3C)nn2)c1` the survival was -14% (active).
With `Cc1ccc(NC(=O)CSc2ccc(-c3sc(-c4ccccc4)nc3C)nn2)cc1F` the survival was 25% (active).
With `Cc1nc(-c2ccccc2)sc1-c1ccc(SCC(=O)Nc2ccc(F)cc2F)nn1` the survival was 19% (active).
With `O=C(CCCn1c(=O)c2cccn2c2ccc(F)cc21)NCc1ccc(Cl)cc1` the survival was 38% (active).
With `CCOc1ccc(CNC(=O)CCn2c(=O)c3cccn3c3ccc(F)cc32)cc1` the survival was 45% (active).
In the case of `CCOc1ccc(CNC(=O)CCCn2c(=O)c3cccn3c3ccc(F)cc32)cc1`, the survival is reported as 41% (active).
`CCOc1ccccc1CNC(=O)CCCn1c(=O)c2cccn2c2ccc(F)cc21` was tested, and the survival was 33% (active).
`COc1cccc(CNC(=O)CCCn2c(=O)c3cccn3c3ccc(F)cc32)c1OC` was tested, and the survival was 43% (active).
With `CC(C)Oc1ccc(CNC(=O)CCCn2c(=O)c3cccn3c3ccccc32)cc1` the survival was 45% (active).
`CCn1c(=O)c2cc(C(=O)NCc3cc(OC)ccc3OC)sc2c2ccccc21` was tested, and the survival was 54% (active).
For `CCn1c(=O)c2cc(C(=O)NCCc3cc(OC)ccc3OC)sc2c2ccccc21`, the survival was 34% (active).
With `CCn1c(=O)c2cc(C(=O)Nc3cc(OC)c(OC)c(OC)c3)sc2c2ccccc21` the survival was 41% (active).
In the case of `CCn1c(=O)c2cc(C(=O)NCCc3ccc(OC)c(OC)c3)sc2c2ccccc21`, the survival is reported as 42% (active).
